# The campaign covered roughly 69,000 compounds. About 1,000 (1.4%) showed an effect of 50% or more. What follows is part of a selection rich in strong results, with near analogues and random picks from the rest.
# Test system: Leishmania donovani
# Assay: Leishmania intramacrophage assay
# Format: functional, organism-based
# Parameters: scale not given: in the data most compounds retested in dose-response had high values
smiles,measurement,setting,value
Cl.NC(Cc1nc(-c2ccccc2)no1)c1ccccc1 (stereo not drawn),Percent Effect,"30.3 µM, […]",-5.876%
CCN1CCC2(CC1)C(=O)Nc1ccc(C(=O)NC)cc12.O=C(O)C(F)(F)F,Percent Effect,"30.3 µM, […]",1.318%
CN(C)C[C@H]1C[C@@H]2CN(Cc3ccoc3)C[C@@H]2O1.O=C(O)C(F)(F)F.O=C(O)C(F)(F)F,Percent Effect,"30.3 µM, […]",4.803%
CNC(=O)[C@@H]1[C@H]2CNCCN2C[C@H]1c1ccccc1,Percent Effect,"30.3 µM, […]",3%
CC(C)(C)NC(=O)CNc1ccc(C#N)c(C(F)(F)F)c1,Percent Effect,"30.3 µM, […]",3.3%
COCC1CN(c2ccc(C#N)c(Cl)c2)CCO1 (stereo not drawn),Percent Effect,"30.3 µM, […]",27.15%
CC(N)Cc1ccccc1Sc1ccccc1.O=C(O)/C=C\C(=O)O (stereo not drawn),Percent Effect,"30.3 µM, […]",100.2%
Cc1cc(CNC2(c3ccccc3)CCCCC2)on1,Percent Effect,"30.3 µM, […]",51.47%
CC(N)Cc1ccccc1Sc1ccc(O)cc1.CC(N)Cc1ccccc1Sc1ccc(O)cc1.O=C(O)C(=O)O (stereo not drawn),Percent Effect,"30.3 µM, […]",78.04%
Cc1ccc(NC(=O)N2CCC(CO)(Nc3ccccc3)CC2)cc1,Percent Effect,"30.3 µM, […]",64.38%
Cc1nc(CO[C@@H]2CN(Cc3cccnc3)[C@@H]3COC[C@@H]32)cs1.O=C(O)C(F)(F)F.O=C(O)C(F)(F)F,Percent Effect,"30.3 µM, […]",21.07%
Cc1cc(CN2C[C@@H]3COC[C@]3(CNC(=O)c3ccno3)C2)no1,Percent Effect,"30 µM, 30.03 µM",11.65%
Cl.Cl.NC[C@H]1[C@H]2CN(Cc3ccccc3)C[C@@H]12,Percent Effect,"30 µM, 30.03 µM",3.608%
CNC(=O)CN1CCC12CCN(C(=O)Cc1ccccc1)C2.O=C(O)C(F)(F)F (stereo not drawn),Percent Effect,"30.3 µM, […]",9.106%
N#Cc1ccc(N2CCC(OC3CCOCC3)CC2)cc1Cl,Percent Effect,"30.3 µM, […]",58.7%
O=C(NC1CCC1)[C@H]1C[C@H]2NCCO[C@@H]2C1,Percent Effect,"30.3 µM, […]",13.25%
Cc1cccc(CN2CCN3C[C@H](Oc4cncnc4)C[C@H]3C2)n1.O=C(O)C(F)(F)F.O=C(O)C(F)(F)F,Percent Effect,"30.3 µM, […]",42.71%
CN(C)C[C@H]1C[C@@H]2CN(Cc3ccco3)C[C@@H]2O1.O=C(O)C(F)(F)F.O=C(O)C(F)(F)F,Percent Effect,"30.3 µM, […]",-9.327%
c1ccc(CCN2C[C@@H]3OCCN(c4ncccn4)[C@@H]3C2)cc1,Percent Effect,"30.3 µM, […]",6.788%
CCCN1CCC(c2nc3ccc(C)cn3n2)CC1.O=C(O)C(F)(F)F,Percent Effect,"30.3 µM, […]",17.32%
O=C(Nc1ccc(F)cc1)N1CCC(CO)(Nc2ccccc2)CC1,Percent Effect,"30.3 µM, […]",1.566%
CC(C)(CNc1ccc(C#N)c(C(F)(F)F)c1)C(N)=O,Percent Effect,"30.3 µM, […]",20.21%
Cc1cc(CN2C[C@@H]3COC[C@]3(CN(C)C)C2)no1.O=C(O)C(F)(F)F.O=C(O)C(F)(F)F,Percent Effect,"30 µM, 30.03 µM",-27.07%
O=C(O)C(F)(F)F.O=C(O)C(F)(F)F.c1ccc(CO[C@@H]2CN(Cc3nccs3)[C@@H]3COC[C@@H]32)nc1,Percent Effect,"30.3 µM, […]",56.79%
O=C(O)C(F)(F)F.O=C(O)C(F)(F)F.c1cnc(N2CCCC3(CCN(CC4CC4)C3)C2)nc1 (stereo not drawn),Percent Effect,"30.3 µM, […]",29.01%
Cc1ncc2c(c1-c1noc(-c3cscn3)n1)CCNC2,Percent Effect,"30.3 µM, […]",-9.596%
Cl.NC(CC1CCCCC1)c1ccccc1 (stereo not drawn),Percent Effect,"30.3 µM, […]",68.07%
O=C(O)C(F)(F)F.O=C(O)C(F)(F)F.O=C(O)C(F)(F)F.c1ccc(CN2C[C@@H]3OCCN(c4ncccn4)[C@@H]3C2)nc1,Percent Effect,"30 µM, 30.03 µM",-0.09782%

# — ChEMBL document CHEMBL3988442, “University of Dundee, Small-Polar-MMV Screening Library” (2021)
